Results filed as inconclusive are left out. A number with no mark means an inactive call. Calls of active or inactive are those of the source. The call rests on the fitted dose curve; in most records, active means well fitted curve in the direction sought with a large enough effect; inconclusive means small, poorly fitted or top-dose-only effect, or another doubt; inactive means no such curve, though single readings can be large; an effect the other way counts as inactive or inconclusive.
Legend:
[1] = biological target: Cellular tumor antigen p53 (Homo sapiens) (UniProt P04637); experiment: Primary qHTS for small molecule compounds that upregulate eGFP-tagged delta133p53alpha (in N-terminal) cells. (AID 2060322); details: NCI-H358 eGFP-delta133p53alpha fluorescence, 24 h; activation: hits give high values; further: nearly all actives have a fitted effect of over 75% in size; further: potency means the concentration at half of the fitted maximal effect;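 on activation: series mostly up to about 56 µM; 0% = DMSO vehicle and 100% = reference activator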
Chain of Cellular tumor antigen p53 (Homo sapiens) (P04637 whole entry, looked up): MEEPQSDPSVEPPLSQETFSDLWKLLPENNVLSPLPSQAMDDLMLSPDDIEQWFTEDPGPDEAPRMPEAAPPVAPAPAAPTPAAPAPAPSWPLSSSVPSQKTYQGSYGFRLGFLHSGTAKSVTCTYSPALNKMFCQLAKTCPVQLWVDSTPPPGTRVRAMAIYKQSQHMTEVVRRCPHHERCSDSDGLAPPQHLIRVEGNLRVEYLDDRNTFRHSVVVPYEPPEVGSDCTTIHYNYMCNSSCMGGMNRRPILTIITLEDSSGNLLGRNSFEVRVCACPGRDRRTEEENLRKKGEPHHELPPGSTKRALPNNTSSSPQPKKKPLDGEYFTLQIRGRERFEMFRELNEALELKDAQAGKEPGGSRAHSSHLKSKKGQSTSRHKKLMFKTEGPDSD
Method in brief: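 NCI-H358 cells pre-induced 24 h with 10 ng/ml doxycycline to express N-terminal eGFP-delta133p53alpha, then dosed 24 h at 37C without doxycycline; fixed, Hoechst-stained, GFP intensity by laser scanning cytometry, normalized to DMSO (0%) and 57.5 uM 5-azacytidine (100%).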

[2] = biological target: Aldehyde dehydrogenase, mitochondrial (Homo sapiens) (UniProt P05091); experiment: qHTS for Inhibitors of the Aldehyde Dehydrogenase Family (ALDH2) Primary screen (AID 2061308);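 further: plate controls were vehicle for no effect and reference inhibitor for full effect; nearly all actives have a fitted effect of over 55% in size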
[3] = biological target: Retinaldehyde dehydrogenase 3 (Homo sapiens) (UniProt P47895); experiment: qHTS for Inhibitors of the Aldehyde Dehydrogenase Family (ALDH1A3) Confirmatory screens (AID 2061311); further: potency means the concentration at half of the fitted maximal effect; nearly all actives have a fitted effect of over 60% in size
[4] = biological target: Retinaldehyde dehydrogenase 3 (Homo sapiens) (UniProt P47895); experiment: qHTS for Inhibitors of the Aldehyde Dehydrogenase Family (ALDH1A3) Validation screen (AID 2061312); further: potency means the concentration at half of the fitted maximal effect; nearly all actives have a fitted effect of over 45% in size
[5] = biological target: Retinaldehyde dehydrogenase 3 (Homo sapiens) (UniProt P47895); experiment: qHTS for Inhibitors of the Aldehyde Dehydrogenase Family (ALDH1A3) Primary screen (AID 2061315); further: potency means the concentration at half of the fitted maximal effect

## CC(CNS(=O)(=O)C(C)C)c1ccc(-c2ccc(C#N)cc2)cc1 (stereo not given)
[1]
  activation: -9%
[2]
  Potency: inactive

## COc1cc2c(cc1O)C1(Cc3ccc4c(c3C1=O)OCO4)N(C)CC2 (stereo not given)
[1]
  activation: -7.63%
[2]
  Potency: inactive

## C[C@@H]1O[C@@H](O[C@H]2[C@@H]3C=CO[C@@H](O[C@@H]4O[C@H](CO)[C@@H](O)[C@H](O)[C@H]4O)[C@@H]3[C@@]3(CO)O[C@@H]23)[C@H](OC(=O)/C=C/c2ccc(O)c(O)c2)[C@H](O)[C@H]1O
[1]
  activation: -5.34%
[2]
  Potency: inactive

## COc1cc(/C=C/C=O)cc(OC)c1O[C@@H]1O[C@H](CO)[C@@H](O)[C@H](O)[C@H]1O
[1]
  activation: -14.3%
[2]
  Potency: inactive

## COc1ccc(C2COc3cc(O)ccc3C2)c(O)c1OC (stereo not given)
[1]
  activation: -2.29%
[2]
  Potency: inactive

## C=C[C@H]1C(O[C@@H]2O[C@H](CO)[C@@H](O)[C@H](O)[C@H]2O)OC=C2C(=O)N3CCc4c([nH]c5ccccc45)C3CC21 (stereo not given in full)
[1]
  Potency: 5.22 µM (active)
[2]
  Potency: inactive

## C/C=C1/CC2C(=O)Nc3cc(O)c(OC)cc3C(=O)N2C1 (stereo not given)
[1]
  activation: -3.57%
[2]
  Potency: inactive

## C/C=C1\[C@H](OC2OC(COC3OC(CO)C(O)C(O)C3O)C(O)C(O)C2O)OC=C(C(=O)OC)[C@H]1CC(=O)OCCc1ccc(O)cc1 (stereo not given in full)
[1]
  activation: -13%
[2]
  Potency: inactive

## CC(=O)OC/C(=C/C(=O)O)CC[C@@H]1C(CO)=CC[C@@H]2C(C)(C)CCC[C@@]12C
[1]
  activation: 2.29%
[2]
  Potency: inactive

## O=C(O)/C=C/c1cc2c(cc1O[C@@H]1O[C@H](CO)[C@@H](O)[C@H](O)[C@H]1O)OCO2
[1]
  activation: 9.92%
[2]
  Potency: inactive

## CC1(CO)CC(O)[C@]2(C(=O)O)CCC34CC3(C=CC3[C@]5(C)C(CC[C@]34C)C(C)(CO)[C@@H](O)[C@H](O)[C@@H]5O)C2C1 (stereo not given in full)
[1]
  activation: 9.92%
[2]
  Potency: inactive

## N#Cc1cc(F)cc(-c2nc(-c3ccccn3)no2)c1
[1]
  activation: -12.4%
[2]
  Potency: inactive

## CC(C)S(=O)(=O)N[C@H]1CCOC[C@@H]1c1ccc(-c2ccc(C#N)s2)cc1
[1]
  activation: -15%
[2]
  Potency: inactive

## O=C(/C=C/c1ccc(O)cc1)O[C@H]1[C@@H]2C=CO[C@@H](O[C@@H]3O[C@H](CO)[C@@H](O)[C@H](O)[C@H]3O)[C@@H]2[C@@]2(CO)O[C@@H]12
[1]
  activation: -7.63%
[2]
  Potency: inactive

## O=C(O)c1ccnc2cc(-c3nc4ccccc4n3CCN3CCCCC3)sc12
[1]
  activation: -1.79%
[2]
  Potency: inactive

## C[C@H](NCc1ccc(OCc2ccccc2F)cc1)C(N)=O
[1]
  activation: 11.5%
[2]
  Potency: inactive

## OC[C@H]1O[C@@H](OC/C=C/c2ccc(O)cc2)[C@H](O)[C@@H](O)[C@@H]1O
[1]
  activation: 12.5%
[2]
  Potency: inactive

## COc1cc(O)cc(O[C@@H]2O[C@H](CO)[C@@H](O[C@@H]3OC[C@](O)(CO)[C@H]3O)[C@H](O)[C@H]2O)c1OC
[1]
  activation: -14.5%
[2]
  Potency: inactive

## OC[C@H]1O[C@@H](OCc2ccccc2)[C@H](O)[C@@H](O)[C@@H]1O
[1]
  activation: -9.16%
[2]
  Potency: inactive

## CC(C)CC1NC(=O)C2CC3(O)c4ccccc4NC3N2C1=O (stereo not given)
[1]
  activation: -9.92%
[2]
  Potency: inactive

## COc1cc(N2CCOCC2)ccc1Nc1ncc(F)c(Nc2ccccc2NS(C)(=O)=O)n1
[1]
  Potency: 9.53 µM (active)
[2]
  Potency: inactive

## CC(C)(O)/C=C/C1=CC(=O)[C@@](C)(O)C[C@H]1O
[1]
  activation: -8.4%
[2]
  Potency: inactive

## O=C(O[C@H]1[C@@H]2C=CO[C@@H](O[C@@H]3O[C@H](CO)[C@@H](O)[C@H](O)[C@H]3O)[C@@H]2[C@@]2(CO)O[C@@H]12)c1ccc(O)c(O)c1
[1]
  activation: -2.68%
[2]
  Potency: inactive

## CC(C)n1nc(C#Cc2ccccc2)c2c(N)ncnc21
[1]
  activation: 25%
[2]
  Potency: inactive

## COC(=O)C1=CO[C@@H](O[C@@H]2O[C@H](CO)[C@@H](O)[C@H](O)[C@H]2O)[C@@H]2C(CO)=CC[C@H]12
[1]
  activation: 0%
[2]
  Potency: inactive

## COc1cc(/C=C/C(=O)O[C@H]2[C@H](O)[C@@H](CO)O[C@@]2(CO)O[C@H]2O[C@H](COC(=O)c3ccc(O)cc3)[C@@H](O)[C@H](O)[C@H]2O)cc(OC)c1OC
[1]
  activation: -19.8%
[2]
  Potency: inactive

## CC1(C)OC(=O)CC(O)C2(C)C1CC(=O)C1(C)C2C(O)CC2(C)C(c3ccoc3)OC(=O)C3OC321 (stereo not given)
[1]
  activation: -23.7%
[2]
  Potency: inactive

## C=C1CC[C@@H]2[C@](C)(CO)[C@H](O)CC[C@@]2(C)[C@@H]1/C=C/C1=CCOC1=O
[1]
  activation: -12.2%
[2]
  Potency: inactive

## CC(C)(Oc1ccc(-c2nc3cc(Cl)ccc3s2)cc1)C(=O)O
[1]
  activation: -19.6%
[2]
  Potency: inactive
[3]
  Potency: 12.6 µM (active)
[4]
  Potency: 31.6 µM (active)
[5]
  Potency: 11.2 µM (active)

## COC(=O)C1=COC(O[C@@H]2O[C@H](CO)[C@@H](O)[C@H](O)[C@H]2O)/C(=C\COC(=O)c2ccc(OC3OC(CO)C(O)C(O)C3O)c(OC)c2)C1CC(=O)OCCc1ccc(O)cc1 (stereo not given in full)
[1]
  activation: -11.5%
[2]
  Potency: inactive

## C[C@@H]1C[C@H]2OC(=O)[C@@]3(C)CCC[C@](C)(C23)[C@@]1(O)CCC1=CC(=O)OC1O (stereo not given in full)
[1]
  activation: 9.16%
[2]
  Potency: inactive

Source: PubChem BioAssay (NCATS)
